uPA generation: inhibitors of cell surface uPA generation; AID 540303; cell surface uPA generation assay, qHTS; actives 0.31% (n = 330,000); Potency, µM (titrated, usually from 38.3 µM), for the others: top-dose activity change, negative = inhibition, usual class: inhibitors; active = well fitted inhibition curve with a large enough effect; inconclusive = small, poorly fitted or top-dose-only effect; inactive = no such curve, though single readings can be large or run the other way; tested in mouse RAW 264.7 cells; also: potency is read from the fitted curve at half-maximal effect; nearly all actives have a fitted effect of over 55% in size
HT1080NT lethal: kills 2HG-producing HT-1080-NT fibrosarcoma cells. Potency, µM (series often up to 46.1 µM), for inactives: top-dose activity, negative = less viability, most hits filed as cytotoxic. actives 1.6% (n = 360,000). HT-1080-NT fibrosarcoma viability, CellTiter-Glo ATP luminescence, 48 h;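 also: NT is the 2HG producing partner of a matched IDH1 knockdown line; potency is read from the fitted curve at half-maximal effect; 0% = DMSO-treated cells and -100% = media-only wells without cells; nearly all actives have a fitted effect of over 55% in size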
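Viability of the 2HG-overproducing fibrosarcoma line after 48 hours of compound exposure at 37 degrees C was determined by luminescence with CellTiter-Glo, and concentration-effect curves were then fitted and categorized.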
HT1080 IDH1KD tx: HT-1080 IDH1 knockdown cell toxicity (counter line). HT-1080 IDH1 knockdown viability, ATP luminescence, 48 h. Potency, µM (series often up to 46.1 µM), for the others: at the top dose activity, negative = toxicity, actives largely listed as cytotoxic. actives 2% (n = 360,000);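 also: potency is read from the fitted curve at half-maximal effect; 0% = DMSO wells and -100% = cell-free medium wells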
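Assay cells: HT-1080 with IDH1 knockdown, 750 per well, RPMI/5% FBS. Exposure: 48 h at 37 °C following 2 h pre-incubation. Read: CellTiter-Glo luminescence; fitted concentration-response, curve class assigned.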
IL1B secr inh: blocks inflammasome-driven IL-1 beta release | THP-1 LPS/ATP IL-1B secretion, AlphaLISA, 16 h; stronger effect = lower value | activity change, % at 57.5 µM | actives 4.7% (n = 360,000); in the data active = activity change below about -50%; inconclusive = mostly about -30% to -49%
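Secreted IL-1B measured by AlphaLISA bead assay after 16 h compound exposure of THP-1 cells; compounds (final up to 57.5 uM) added 1 h before LPS (250 ng/mL) and ATP (1.25 mM) stimulation; lower signal means less secretion.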
TDP1 cell noCPT: qHTS for Inhibitors of human tyrosyl-DNA phosphodiesterase 1 (TDP1): qHTS in cells in absence of CPT; DT40 Tdp1-/- hTDP1 cells, no CPT, ATP luminescence, 48 h; Potency, µM (titrated, usually from 46.2 µM), for the others: top-dose activity change, negative = growth inhibition, most hits filed as inhibitors; actives 15% (n = 420,000); also: potency is read from the fitted curve at half-maximal effect; nearly all actives have a fitted effect of over 55% in size
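Readout: luminescence from CellTiter-Glo after 30 min in the dark at RT. Cells: DT40 Tdp1-/- with stable hTDP1, 400/well. Exposure: compounds alone, ≥48 hr, 37 °C.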
TDP1 cell CPT: growth inhibition of DT40 Tdp1-/-;hTDP1 cells with camptothecin (screen for TDP1 inhibitors); chicken DT40 Tdp1-/-;hTDP1 cells + 20 nM CPT, ATP luminescence, 48 h; Potency, µM (series often up to 46.2 µM), for the others: top-dose activity change, negative = growth inhibition, hits mostly inhibitors; actives 12% (n = 420,000); also: potency is read from the fitted curve at half-maximal effect; nearly all actives have a fitted effect of over 55% in size
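Chicken DT40 Tdp1-/- cells stably complemented with human TDP1 were seeded at 400 cells/well in medium containing 20 nM camptothecin, exposed to pin-transferred compounds, and grown at 37 °C for at least 48 hr. Viability was read as ATP luminescence.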
* = called active by the depositor; i = inactive; ? = inconclusive; . = no result given; [ ] = dose if it differs, or a comment. Shown are actives, neighbours in structure and some others; about 19% of the full set was active somewhere. Unless noted, calls follow the shape of the dose curve; as a rule, active = well fitted curve in the direction sought with a large enough effect; inconclusive = small, poorly fitted or top-dose-only effect, or another doubt; inactive = no such curve, though single readings can be large; an effect the other way counts as inactive or inconclusive. Unless noted, % is scaled to controls: 0 for no effect and ±100 for the full control effect.

SMILES	uPA generation	HT1080NT lethal	HT1080 IDH1KD tx	IL1B secr inh	TDP1 cell noCPT	TDP1 cell CPT
OC(c1ccccc1)(c1ccccc1)c1nccc2ccccc12	3.8%	3.1%	14.1%	-55.1*	?	-27.7%
CC1CCc2cc(F)ccc2N1C(=O)CCl (stereo not drawn)	-12.3%	?	?	-97.3*	6.51µM*	5.8µM*
Cc1ccc(-c2nc(N/N=C/c3cccnc3)c3ccccc3n2)cc1	?	11.2µM*	?	?	18.4µM*	23.1µM*
Cc1ccc(-n2nc3c(N4CCC(C(=O)N5CCC(C)CC5)CC4)nnc(C)c3c2C)cc1	.	.	.	.	-21.3%	-27.5%
CC(C)C1C(=O)N(Cc2cn(Cc3ccco3)nn2)CCS(=O)(=O)N1Cc1ccc(-c2ccncc2)cc1 (stereo not drawn)	.	9.1%	12.9%	-10.4	-14.9%	-12.5%
COC(=O)c1cc2oc3ccccc3c2n1CC(=O)Nc1ccc(C)cc1C	.	.	.	.	-2.7%	?
CSc1ccc(-c2nc(O)c3cnccn23)cc1	0.6%	5.0%	13.5%	17.6	-10.7%	1.5%
COC(=O)/C(C#N)=C/c1ccc(N2CCOCC2)c([N+](=O)[O-])c1	0.1%	17.4%	8.4%	8.6	-8.8%	-5.2%
CCN1C(=O)[C@H]2[C@@H](c3ccc(-c4ccc5c(c4)OCO5)c(OC)c3)N[C@@](C)(C(=O)OC)[C@H]2C1=O	1.3%	?	-7.8%	15.6	?	?
CCOC(=O)C1CCCN(C(=O)c2cnn3c(C(F)(F)F)cc(-c4ccccc4)nc23)C1 (stereo not drawn)	4.2%	0.8%	-2.5%	-9.3	23.1µM*	18.4µM*
O=[N+]([O-])c1ccccc1N/N=C/c1cc2ccccc2nc1Cl	10.0%	3.7%	12.8%	0.0	?	4.11µM*
Cc1ccc(Nc2[nH]c(=O)c3ccccc3c2C(=O)c2ccccc2)cc1	6.9%	9.5%	4.1%	21.2	-13.1%	-3.6%
Cc1ccc2cc(CCNS(=O)(=O)c3ccc(F)cc3)c(=O)[nH]c2c1C	2.2%	-4.8%	-1.9%	29.0	18.4µM*	20.6µM*
COc1cc(CC(=O)NCC(C)(C)N2CCOCC2)cc(OC)c1OC	1.6%	24.3%	10.2%	6.7	-1.6%	-2.1%
O=C(CC1CCCC1)Nc1ccc(Cl)c(S(=O)(=O)N2CCOCC2)c1	-6.8%	-29.9%	-6.9%	-1.3	16.4µM*	?
Cc1ncoc1C(=O)N1CCc2c([nH]c3ccccc23)C1C1CCCCC1 (stereo not drawn)	3.8%	-21.2%	-16.5%	-7.2	-24.1%	?
CCCNc1nc(Nc2ccc(C)cc2)nc(N2CCCC2)n1	-0.6%	-16.8%	-6.1%	-22.7	20.6µM*	23.1µM*
O=C(CN1Cc2ccccc2C1=O)Nc1cc(F)ccc1F	.	.	.	.	-5.3%	5.8%
OC[C@@H]1CN(Cc2ccc(Cl)cc2)C[C@H](n2cnc3c(N4CCCC4)ncnc32)O1	.	-6.0%	15.9%	-0.2	?	?
CNC(=O)/C(C#N)=C/c1cc(C)n(-c2ccc(N3CCOCC3)cc2)c1C	3.9%	10.0%	1.6%	28.5	?	3.26µM*
CCc1c(O)nc(SCC(=O)Nc2ccccc2)n(-c2ccccc2C)c1=O	.	1.6%	-4.1%	29.0	-15.6%	-0.1%
CCN(CC)c1ncnc2c1cnn2-c1cc(Cl)ccc1C	.	.	.	.	20.6µM*	20.6µM*
COc1cccc(CNS(=O)(=O)c2c(C)[nH]c(C)c2C(=O)N2CCCCC2)c1	7.2%	0.5%	14.1%	-17.3	?	25.9µM*
COc1ccc(Cn2cc(C(=O)c3ccc(C)c(C)c3)c(=O)c3ccccc32)cc1	.	.	.	.	16.4µM*	?
Cc1c(OC(C)C(=O)NCC2CCC(C(=O)O)CC2)ccc2c3c(c(=O)oc12)CCCC3 (stereo not drawn)	-4.0%	-1.4%	-0.2%	16.2	-0.4%	-20.4%
SMILES	uPA generation	HT1080NT lethal	HT1080 IDH1KD tx	IL1B secr inh	TDP1 cell noCPT	TDP1 cell CPT
Cc1ccc(S(=O)(=O)C(NC(=O)c2ccccc2)=C(Cl)Cl)cc1	-16.4%	?	?	-116.7*	13µM*	23.1µM*
CCCCCCSc1nc2c(c(=O)[nH]c(=O)n2C)n1C	11.7%	?	4.7%	0.0	20.6µM*	?
CCN(CC)CCCN(Cc1cc2cc3c(cc2[nH]c1=O)OCO3)C(=S)Nc1ccc(OC)cc1	-7.8%	3.5%	-13.6%	-71.4*	29.1µM*	-28.0%
CC1(C)CCCC2(C)C(OCCO)=CC(=O)C=C12 (stereo not drawn)	.	2.1%	10.4%	-7.7	-19.0%	-3.8%
CCOC(=O)c1cc(C)n(CC2CCC(C(=O)Nc3ccc(C(C)=O)cc3)CC2)c1C (stereo not drawn)	.	.	.	.	10.3µM*	11.6µM*
Cc1nc2c3cccnc3nn2c(C)c1CCC(=O)NCc1ccccc1	.	.	.	.	-16.6%	-17.4%
CC1CCN(c2c(NCc3ccc(C(=O)N4CCc5ccccc54)cc3)c(=O)c2=O)CC1	2.0%	5.17µM*	4.11µM*	110.4	5.8µM*	5.17µM*
CC1C(=O)Nc2ccc(S(=O)(=O)N3CCN(c4cccc(C(F)(F)F)c4)CC3)cc2NC1=O (stereo not drawn)	-2.8%	-8.5%	-21.4%	-5.9	-68.6%	25.9µM*
O=C(NCC(=O)N1CC=C(c2ccccc2)CC1)c1ccc(OC(F)F)cc1	?	?	-16.3%	25.3	7.31µM*	7.31µM*
Cc1ccc(S(=O)(=O)c2cn(Cc3ccccc3F)c3cc4c(cc3c2=O)OCO4)cc1	.	.	.	.	?	5.8µM*
COc1ccc(C(=O)C[n+]2cc(Br)cc(Br)c2)cc1	.	.	.	.	2.8%	-5.2%
Cc1ccc2c(c1)cc1c(=O)n(CC(=O)NC3CCCCC3)nc(C)n12	.	.	.	.	-14.4%	-10.0%
CC1CCN(S(=O)(=O)c2ccc3nc(NCc4ccc(F)cc4)ccc3c2)CC1	.	.	.	.	13µM*	13µM*
CCCCCN(C(=O)CCC(=O)OCCOc1ccc(OCC)cc1)c1c(N)n(CCCC)c(=O)[nH]c1=O	-1.0%	-16.1%	-6.3%	?	-23.8%	?
CC1CCN(c2c(NCc3ccc(C(=O)N(C)C4CCCCC4)cc3)c(=O)c2=O)CC1	-13.3%	0.0%	10.4%	?	-20.8%	?
Cc1ccc(C)c(C(=O)c2ccccc2NC(=O)c2ccccn2)c1	-13.0%	?	20.6µM*	18.2	9.2µM*	16.4µM*
Cn1c(N)c(C(=O)COC(=O)c2cc(S(=O)(=O)NCc3ccccc3)ccc2O)c(=O)n(C)c1=O	-2.6%	3.4%	1.8%	16.2	12.1%	9.7%
O=C(Nc1cccc(-c2cn3ccccc3n2)c1)c1cnccn1	4.4%	13.0%	-1.1%	142.6	?	?
O=C(NC(=O)N1CCN(c2ccc(F)cc2)CC1)c1ccccc1	-6.1%	?	-1.0%	-0.2	-4.2%	-7.5%
CCCCN(CC)C(=O)Cn1ncc2c3ccccc3n(CCC)c2c1=O	3.2%	-20.4%	-19.0%	-20.6	23.1µM*	?
COc1ccc(CCN(Cc2cc3cccc(C)c3[nH]c2=O)C(=O)NC2CCCCC2)cc1OC	-3.4%	12.5%	2.2%	-68.2*	?	?

Source: PubChem BioAssay (National Center for Advancing Translational Sciences (NCATS))
